# Source: PubChem BioAssay (NCI)
# Where “and” joins values, the source holds several entries; their conditions need not be identical. Equal values may be shown once. Compounds without any hit were thinned out: in the full panel of roughly 83,000, 20% have a hit.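 Testing used 96-well plates and a 48-hour single-concentration exposure. Example: -40 means 40% of the starting cells died.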 Calls of active or inactive are those of the source. Rule for the calls: active = growth percent below 10; inactive = the rest.
# Test system: MDA-MB-468 breast
# Test: NCI-60 one-dose screen, 48 h (100 = growth as untreated, 0 = no growth, -100 = all killed)
# Details: 10 µM unless noted
row,SMILES,growth
1,C(=C\c1n(Cc2ccc3ccccc3c2)c(-c2ccccc2)c(-c2ccccc2)[n+]1Cc1ccc2ccccc2c1)/c1ccccc1,-70.8% (active)
2,COc1cc(-c2nccc3cc4c(cc23)OCO4)cc(OC)c1OC,-6.2% (active) and 5.32% (active)
3,NC(N)=NN=c1c(=O)c2ccccc2c1=O,106% (inactive)
4,COc1cc2c(c(OC)c1)C1c3ccccc3NC(=O)N1CC2 (stereo not given),-0.759% (active)
5,CC12CCC3C4(C)COC(c5ccccc5Cl)OC4CCC3(C)C1CC(C1=CCOC1=O)O2 (stereo not given),24.9% (inactive)
6,O=C1N=C(N2CCOCC2)S/C1=C\c1cn(-c2ccccc2)nc1-c1ccccc1,83.3% (inactive)
7,O=C(Nc1ccc(Nc2ccncc2)cc1)c1ccc(C(=O)Nc2ccc(Nc3ccncc3)cc2)cc1,2.69% (active)
8,CCOC(=O)c1sc2ncc(-c3ccc(C)cc3)n2c1C,102% (inactive)
9,COc1ccc(Cn2cc(C(=O)N=Nc3c(O)[nH]c4ccc(Br)cc34)nn2)cc1,96.8% (inactive)
10,COc1cc(NC(=O)c2cc3ccccc3nc2Nc2ccc(F)cc2)cc(OC)c1OC,-0.996% (active)
11,O=C(NC1C(O)OC(CO)C(O)C1O)NS(=O)(=O)c1ccc(Cl)cc1 (stereo not given),108% (inactive)
12,c1ccc(CNc2ncnc3scc(-c4cccs4)c23)nc1,12% (inactive)
13,CCOC(=O)C1=C(Nc2ccc(Br)cc2)C(=O)N(CC)C1,101% (inactive)
14,ClCC(Cl)[C@@H]1CC2C=CC1C2 (stereo not given in full),96% (inactive)
15,COC(=O)c1c2c(c(C)[n+]([O-])c1C)C(=O)C=C(NCc1cccc(Cl)c1)C2=O,-66.3% (active)
16,CS(=O)(=O)c1ccc(-c2nc3cc(Cl)ccc3n2CC(=O)NO)cc1,96% (inactive)
17,O=C(CCl)N(O)c1ccc(/C=C/c2ccccc2)cc1,25% (inactive) and 6.6% (active)
18,Nc1ccn(C2CC(N)C(CO)O2)c(=O)n1 (stereo not given),101% (inactive)
19,CC(C)(O)CC(=O)NCCn1ccc2ncnc(Nc3ccc(Oc4cccc(C(F)(F)F)c4)c(Cl)c3)c21,-43.8% (active)
20,CS(=O)(=O)c1ccc(Nc2nc(N[C@H]3CCCC[C@H]3N)nc3cc[nH]c(=O)c23)cc1,-75.2% (active)

row,SMILES,growth
1,C=CCN(CC=C)C(=O)[C@H](CC)[C@@H]1CC[C@@H](C)[C@@H]([C@H](C)[C@@H](O)[C@@H](C)C(=O)[C@H](CC)C2O[C@]3(C=CC(=O)[C@]4(CC[C@@](C)([C@H]5CC[C@](O)(CC)[C@H](C)O5)O4)O3)[C@H](C)C[C@@H]2C)O1 (stereo not given in full),-17.4% (active)
2,CCN(CC)CCCC(C)Nc1ccc2ccc(Cl)cc2n1 (stereo not given),77.8% (inactive)
3,CC(=O)c1ccc(-n2c(-c3cc(-c4ccsc4)n[nH]3)n[nH]c2=S)cc1,97.3% (inactive)
4,CN1CCN(c2ccc3nc(/N=C/c4ccc5sc(-c6ccc([N+](=O)[O-])cc6)nc5c4)sc3c2)CC1,109% (inactive)
5,COc1ccc(-c2nn(-c3cccc(NC(=O)c4ccc5c(c4)OCCO5)c3)cc2-c2ccncc2)cc1Cl,26.2% (inactive)
6,Cc1ccc(-c2cc3nc(C(Cl)Cl)nc(-c4cccnc4)n3n2)cc1,-61.5% (active)
7,Cc1nc2cccc(NCCCCC(=O)NO)c2c(=O)n1-c1ccccc1,54.6% (inactive)
8,CCn1cc(C2NC(=O)c3ccccc3N2)c2cccc(C)c21 (stereo not given),17.9% (inactive)
9,CC(=O)OCCC(C)CCC=C(C)C (stereo not given),122% (inactive)
10,O=C1CC(c2ccccc2)Cc2nc3ccc(Cl)cc3cc21 (stereo not given),10.2% (inactive)
11,COC(=O)Nc1nc2ccc(S(=O)c3ccccc3)cc2[nH]1 (stereo not given),33.8% (inactive)
12,CCCCNc1ccc(Nc2ccccc2)cc1,11.4% (inactive)
13,Nc1nccc(=S)[nH]1,109% (inactive)
14,CCN1CCN(c2cc(C)nc(N(CCNc3ccnc4cc(Cl)ccc34)Cc3ccc4c(c3)OCO4)n2)CC1,-67.6% (active)
15,Nc1nc(N)c2c(n1)NC(c1ccccc1)CC(c1ccc(Nc3nc(NCCO)nc(Nc4ccc(Cl)cc4)n3)cc1)=N2 (stereo not given),-70.1% (active)
16,CC(=O)Nc1ccc(-n2cnc3cc(-c4ccc(OCCN5CCCCC5)cc4)ccc32)cc1,115% (inactive)
17,O=C1/C(=C/c2cc(F)cc(F)c2)Cc2cc(F)cc(F)c21,74.1% (inactive)
18,COc1cc(/C=C2/C=C(c3ccccc3)N(CCc3ccc(S(N)(=O)=O)cc3)C2=O)cc(OC)c1OC,94.7% (inactive)
19,COc1ccc(Cn2cc3c(c2-c2ccccc2)CCCc2cnoc2-3)cc1[N+](=O)[O-],40.4% (inactive)
20,C=C1C(=O)O[C@H]2[C@H]1CC/C(COC(=O)NCc1cn(C)c3ccccc13)=C\CC[C@@]1(C)O[C@@H]21,-38.4% (active)
